Results filed as inconclusive are left out. Active and inactive are the calls of the source. The call rests on the fitted dose curve; in most records, active means well fitted inhibition curve with a large enough effect; inconclusive means small, poorly fitted or top-dose-only effect; inactive means flat fitted curve, though single readings scatter.
Potency means the concentration at half of the fitted maximal effect.

The test system of the first experiment is AA1029. Kind of experiment: qHTS profiling for inhibitors of Plasmodium falciparum proliferation (AID 504749). Further: nearly all actives have a fitted effect of over 60% in size.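 On activity, negative = inhibition: 0% = DMSO vehicle and full inhibition = artemisinin control.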 To be noted: P. falciparum in erythrocytes, SYBR Green DNA, 72 h; series mostly up to 28.7 µM; activity, negative = inhibition: at the top concentration. The procedure, abridged:
(§1)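 P. falciparum-infected erythrocytes (0.3% parasitemia, 2.5% hematocrit) incubated with compound 72 h at 37 C, 5% CO2. Parasite DNA detected by SYBR Green after lysis, overnight at room temperature; normalised to 0.29 uM artemisinin and DMSO.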
On to `CN1CCC[C@@H]1c1cccnc1`, for which the “activity, negative = inhibition” value was 4.97% (inactive).

Take `O=C(Nc1ccc(Oc2ccc(Cl)cc2)c(Cl)c1)c1cc(I)cc(I)c1O`: the “activity, negative = inhibition” value is -19.7% (inactive).

Turning to `CC(C)NC[C@@H](O)COc1cccc2ccccc12`, the Potency was 11.2 µM (active).

For `COc1cccc(CCc2ccccc2OCC(CN(C)C)OC(=O)CCC(=O)O)c1` (centres undefined), the Potency is 3.98 µM (active).

Consider `CCOc1ccc(Cc2nccc3cc(OCC)c(OCC)cc23)cc1OCC`, for which the “activity, negative = inhibition” value is -10.7% [at 12.8 µM] (inactive).

For the compound `CC(C)COC(=O)c1ccc(N)cc1`, the “activity, negative = inhibition” value was 5.09% (inactive).

Regarding `CCCCC(CC)CN=C(N)NC(N)=NCCCCCCN=C(N)NC(N)=NCC(CC)CCCC` (centres undefined), the Potency was 1.41 µM (active).

On to `C[C@@H]1C(=O)NC2=Nc3cccc(Cl)c3CN21`, for which the “activity, negative = inhibition” value was -4.89% (inactive).

For the compound `Oc1ccc(Cl)c2cccnc12`, the “activity, negative = inhibition” value is -6.58% (inactive).

Consider `CNCCC=C1c2ccccc2CCc2ccccc21`, for which the Potency is 4.47 µM (active).

With `CC[N+](CC)(CCNC(=O)C(=O)NCC[N+](CC)(CC)Cc1ccccc1Cl)Cc1ccccc1Cl`, the Potency is 2.82 µM (active).

Turning to `C[C@@H]1CN(CCCn2c3ccccc3c3ccccc32)C[C@H](C)N1`, the Potency is 4.47 µM (active).

For `CCCCCCCCCCCCCCCCCC(=O)OCC(O)CO` (centres undefined), the “activity, negative = inhibition” value is 1.29% (inactive).

With `NC(CS)C(=O)O` (centres undefined), the Potency was 15.8 µM (active).

As to `O=C1OCCN1/N=C/c1ccc([N+](=O)[O-])o1`, the Potency is 10 µM (active).

On to `CCN(CC)C(=O)/C(C#N)=C/c1cc(O)c(O)c([N+](=O)[O-])c1`, for which the “activity, negative = inhibition” value was -0.61% (inactive).

As to `CCCCc1nc(Cl)c(CO)n1Cc1ccc(-c2ccccc2-c2nn[nH]n2)cc1`, the Potency was 10 µM (active).

On to `COc1ccc(C2C(=O)c3ccccc3C2=O)cc1`, for which the “activity, negative = inhibition” value was 9.26% (inactive).

Take `Oc1ccc(O)cc1`: the “activity, negative = inhibition” value was -12.1% (inactive).

Turning to `CC(=O)OCC(=O)[C@@]1(OC(C)=O)[C@@H](C)C[C@H]2[C@@H]3C[C@H](F)C4=CC(=O)C=C[C@]4(C)[C@@]3(F)[C@@H](O)C[C@@]21C`, the “activity, negative = inhibition” value was -19.6% (inactive).

Turning to `O=C1[C@H]2CCCC[C@H]2C(=O)N1CCCCN1CCN(c2nsc3ccccc23)CC1`, the “activity, negative = inhibition” value is -4.96% (inactive).

Regarding `CO/N=C1\CN(c2nc3c(cc2F)c(=O)c(C(=O)O)cn3C2CC2)CC1CN` (centres undefined), the Potency is 7.94 µM (active).

As to `Cc1ccc(O)c2ncccc12`, the “activity, negative = inhibition” value was -15.5% (inactive).

In the case of `CCN(CC)CCOc1ccc(C(O)(Cc2ccc(Cl)cc2)c2ccc(C)cc2)cc1` (centres undefined), the Potency was 11.2 µM (active).

Regarding `CN1CCN(CCCN2c3ccccc3Sc3ccc(S(=O)(=O)N(C)C)cc32)CC1`, the “activity, negative = inhibition” value was -25.7% [at 12.8 µM] (inactive).

The next experiment relates to AS120. The description is as above. The following applies: P. falciparum in erythrocytes, SYBR Green DNA, 72 h; series mostly up to 28.7 µM; activity, negative = inhibition: at the top concentration. The essentials: as §1
As for `C=C(CC)C(=O)c1ccc(OCC(=O)O)c(Cl)c1Cl`, the Potency was 12.6 µM (active).

Consider `CN1CCC[C@@H]1c1cccnc1`, for which the “activity, negative = inhibition” value is 7.71% (inactive).

On to `CC(C)NC[C@@H](O)COc1cccc2ccccc12`, for which the Potency is 8.91 µM (active).

On to `COc1cccc(CCc2ccccc2OCC(CN(C)C)OC(=O)CCC(=O)O)c1` (centres undefined), for which the Potency was 4.47 µM (active).

As to `CCOc1ccc(Cc2nccc3cc(OCC)c(OCC)cc23)cc1OCC`, the “activity, negative = inhibition” value was -4.92% [at 12.8 µM] (inactive).

On to `CC(C)COC(=O)c1ccc(N)cc1`, for which the “activity, negative = inhibition” value was -25% (inactive).

For the compound `CCN(CC)CCNC(=O)COc1ccc(Cl)cc1`, the Potency was 12.6 µM (active).

For `CCCCC(CC)CN=C(N)NC(N)=NCCCCCCN=C(N)NC(N)=NCC(CC)CCCC` (centres undefined), the Potency is 0.891 µM (active).

Consider `C[C@@H]1C(=O)NC2=Nc3cccc(Cl)c3CN21`, for which the “activity, negative = inhibition” value is -6.08% (inactive).

For `Oc1ccc(Cl)c2cccnc12`, the “activity, negative = inhibition” value is -23% (inactive).

Regarding `CC[N+](CC)(CCNC(=O)C(=O)NCC[N+](CC)(CC)Cc1ccccc1Cl)Cc1ccccc1Cl`, the Potency was 1 µM (active).

With `CN(C)CC/C=C1\c2ccccc2Sc2ccc(Cl)cc21`, the Potency was 11.2 µM (active).

As for `c1ccc(-c2ccc(C(c3ccccc3)n3ccnc3)cc2)cc1` (centres undefined), the Potency was 3.98 µM (active).

For the compound `CN(C)C(=S)SC(=S)N(C)C`, the Potency was 12.6 µM (active).

Consider `C[C@@H]1CN(CCCn2c3ccccc3c3ccccc32)C[C@H](C)N1`, for which the Potency was 12.6 µM (active).

As for `CCCCCCCCCCCCCCCCCC(=O)OCC(O)CO` (centres undefined), the “activity, negative = inhibition” value was 1.44% (inactive).

As to `CCN(CC)C(=O)/C(C#N)=C/c1cc(O)c(O)c([N+](=O)[O-])c1`, the “activity, negative = inhibition” value is -16.7% (inactive).

As for `CCCCc1nc(Cl)c(CO)n1Cc1ccc(-c2ccccc2-c2nn[nH]n2)cc1`, the Potency is 8.91 µM (active).

As to `CCCCCCCCCCCCCCNCCO`, the Potency was 12.6 µM (active).

With `COc1ccc(C2C(=O)c3ccccc3C2=O)cc1`, the “activity, negative = inhibition” value is 8.49% (inactive).

For `Cc1cccc(C)c1NC(=O)CN1CCN(CCCC(c2ccc(F)cc2)c2ccc(F)cc2)CC1`, the Potency was 3.98 µM (active).

With `CC(=O)OCC(=O)[C@@]1(OC(C)=O)[C@@H](C)C[C@H]2[C@@H]3C[C@H](F)C4=CC(=O)C=C[C@]4(C)[C@@]3(F)[C@@H](O)C[C@@]21C`, the “activity, negative = inhibition” value was -23.4% (inactive).

Regarding `O=C1[C@H]2CCCC[C@H]2C(=O)N1CCCCN1CCN(c2nsc3ccccc23)CC1`, the “activity, negative = inhibition” value was -16.7% (inactive).

For another experiment, the system named is ATS189. Described as above. To be noted: P. falciparum in erythrocytes, SYBR Green DNA, 72 h; series mostly up to 28.7 µM; activity, negative = inhibition: at the top concentration. The procedure, abridged:
as §1
On to `CN1CCC[C@@H]1c1cccnc1`, for which the “activity, negative = inhibition” value was -0.168% (inactive).

Take `O=C(Nc1ccc(Oc2ccc(Cl)cc2)c(Cl)c1)c1cc(I)cc(I)c1O`: the “activity, negative = inhibition” value was -29.9% (inactive).

`CC(C)NC[C@@H](O)COc1cccc2ccccc12`: the Potency is 10 µM (active).

Consider `COc1cccc(CCc2ccccc2OCC(CN(C)C)OC(=O)CCC(=O)O)c1` (centres undefined), for which the Potency was 5.62 µM (active).

In the case of `CCOc1ccc(Cc2nccc3cc(OCC)c(OCC)cc23)cc1OCC`, the “activity, negative = inhibition” value was -20.7% [at 12.8 µM] (inactive).

`CC(C)COC(=O)c1ccc(N)cc1`: the “activity, negative = inhibition” value was 0.715% (inactive).

On to `CCCCC(CC)CN=C(N)NC(N)=NCCCCCCN=C(N)NC(N)=NCC(CC)CCCC` (centres undefined), for which the Potency is 3.16 µM (active).

As to `C[C@@H]1C(=O)NC2=Nc3cccc(Cl)c3CN21`, the “activity, negative = inhibition” value was -2.16% (inactive).

Turning to `Oc1ccc(Cl)c2cccnc12`, the “activity, negative = inhibition” value was -9.77% (inactive).

Consider `CC[N+](CC)(CCNC(=O)C(=O)NCC[N+](CC)(CC)Cc1ccccc1Cl)Cc1ccccc1Cl`, for which the Potency was 2.24 µM (active).

Take `c1ccc(-c2ccc(C(c3ccccc3)n3ccnc3)cc2)cc1` (centres undefined): the Potency is 8.91 µM (active).

Regarding `CCCCCCCCCCCCCCCC[N+](C)(C)CCN(Cc1ccc(OC)cc1)c1ncccn1`, the “activity, negative = inhibition” value was -25.9% [at 12.8 µM] (inactive).

As to `CCCCCCCCCCCCCCCCCC(=O)OCC(O)CO` (centres undefined), the “activity, negative = inhibition” value was 6.67% (inactive).

As for `CCN(CC)C(=O)/C(C#N)=C/c1cc(O)c(O)c([N+](=O)[O-])c1`, the “activity, negative = inhibition” value is -1.77% (inactive).

Turning to `COc1ccc(C2C(=O)c3ccccc3C2=O)cc1`, the “activity, negative = inhibition” value is 3.72% (inactive).

`Oc1ccc(O)cc1`: the “activity, negative = inhibition” value is -29.3% (inactive).

For `CC(=O)OCC(=O)[C@@]1(OC(C)=O)[C@@H](C)C[C@H]2[C@@H]3C[C@H](F)C4=CC(=O)C=C[C@]4(C)[C@@]3(F)[C@@H](O)C[C@@]21C`, the “activity, negative = inhibition” value is -6.98% (inactive).

On to `O=C1[C@H]2CCCC[C@H]2C(=O)N1CCCCN1CCN(c2nsc3ccccc23)CC1`, for which the “activity, negative = inhibition” value is -5.47% (inactive).

For `Cc1ccc(O)c2ncccc12`, the “activity, negative = inhibition” value was -3.86% (inactive).

Take `CCN(CC)CCOc1ccc(C(O)(Cc2ccc(Cl)cc2)c2ccc(C)cc2)cc1` (centres undefined): the Potency is 11.2 µM (active).

Turning to `CN1CCN(CCCN2c3ccccc3Sc3ccc(S(=O)(=O)N(C)C)cc32)CC1`, the Potency is 3.55 µM (active).

The values above are taken from PubChem BioAssay (NCATS).
